# Experimental data: PubChem BioAssay (Tox21)
# Several values for one entry are separate records, joined by “and”; a condition that tells them apart may be missing. Equal entries are not always repeated. Records with an inconclusive call do not appear. Entries that show only a call come without a potency. The source holds several records for some structures; these can differ, active in one and inactive in another. Activity calls are given as the source filed them. Unless noted, calls come from the whole dose curve.
# What was measured:
# [1] = Nuclear factor erythroid 2-related factor 2/antioxidant responsive element (Nrf2/ARE) small molecule agonists: qHTS cell viability counter screen in human keratinocytes (AID 1919968; active = well fitted curve in the direction sought with a large enough effect in the repeat runs; an effect the other way counts as inactive or inconclusive; note: nearly all actives have a fitted effect of over 55% in size; note: potency is the fitted concentration of half-maximal effect)
# In short: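 Viability counter-screen: KeratinoSens reporter cells, DMSO-delivered compounds, 23 h at 37 C, CellTiter-Fluor fluorescence.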
# [2] = Nuclear factor erythroid 2-related factor 2/antioxidant responsive element (Nrf2/ARE) small molecule agonists: luciferase reporter gene qHTS assay in human keratinocytes (AID 1919969); note: nearly all actives have a fitted effect of over 35% in size; note: potency is the fitted concentration of half-maximal effect
# [3] = molecular target: Gonadotropin-releasing hormone receptor (Homo sapiens) (UniProt P30968); assay: Human gonadotropin-releasing hormone receptor (GnRHR) small molecule agonists, calcium flux assay in GnRHR-HEK293 cells (AID 1920063); note: nearly all actives have a fitted effect of over 35% in size
# In short: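 Tox21-format agonist screen using human GnRHR-expressing HEK293 cells and a fluorescent calcium dye; kinetic 3-min fluorescence reading after compound addition, 15-point concentration series run in triplicate.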
# [4] = molecular target: KiSS-1 receptor (Homo sapiens) (UniProt Q969F8); assay: Human kisspeptin (KISS1R) small molecule agonists, calcium flux assay in KISS1R-HEK293 cells (AID 1920064; active = well fitted curve in the direction sought with a large enough effect in the repeat runs; an effect the other way counts as inactive or inconclusive)
# In short: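 Intracellular calcium mobilization in KISS1R-HEK293 cells was recorded by fluorescence (Ex/Em 480/540) for 3 min following compound addition to cells pre-loaded 1 h with calcium dye.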
# [5] = p53 small molecule agonists, cell-based qHTS assay with rat liver microsomes (AID 1963578)
# In short: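 Cells carrying a p53 response element–beta-lactamase reporter were plated and rested 5 h, then dosed with compound in DMSO plus rat liver microsomes and NADPH, each at 0.5 mg/mL final. After 16 h at 37 C, LiveBLAzer substrate was added for 2 h.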
# [6] = p53 small molecule agonists, cell-based qHTS assay with human liver microsomes: qHTS cell viability counter screen (AID 1963579); note: nearly all actives have a fitted effect of over 45% in size; note: potency is the fitted concentration of half-maximal effect
# In short: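 Cytotoxicity counter screen: p53RE-bla, 4,000 cells/well; 5 h settle, 37 C/5% CO2; cpd + HLM 0.5 mg/mL + NADPH 0.5 mg/mL (final); 16 h, 37 C; CellTiter-Glo, 30 min RT, luminescence.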
# [7] = p53 small molecule agonists, cell-based qHTS assay with rat liver microsomes: qHTS cell viability counter screen (AID 1963580); note: nearly all actives have a fitted effect of over 45% in size
# In short: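 Viability is assessed in parallel with the p53 reporter read: HCT-116 p53RE-bla cells receive compounds plus rat microsomes and NADPH (0.5 mg/mL final apiece), incubate 16 h at 37 C, and then CellTiter-Glo luminescence is recorded.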
# [8] = p53 small molecule agonists, cell-based qHTS assay: qHTS cell viability counter screen (AID 1963581); note: nearly all actives have a fitted effect of over 45% in size
# In short: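 Compounds are pinned onto HCT-116 p53RE-bla cells and left 16 h at 37 C. Following the reporter FRET read, ATP is quantified by CellTiter-Glo luminescence after 30 min at room temperature.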
# [9] = p53 small molecule agonists, cell-based qHTS assay (AID 1963582; active = well fitted activation curve with a large enough effect in the signal ratio in the repeat runs, not every such curve was filed as active; the % refers to the signal ratio)
# In short: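 Agonist activity was scored from beta-lactamase FRET fluorescence in p53RE-bla cells treated 16 h at 37 C with compounds in DMSO, substrate incubation being 2 h at room temperature.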
# [10] = molecular target: 5-hydroxytryptamine receptor 2A (Homo sapiens) (UniProt P28223); assay: 5-hydroxytryptamine receptor 2A (HTR2A) small molecule antagonists, cell-based qHTS assay (AID 1963586); note: nearly all actives have a fitted effect of over 45% in size; note: potency is the fitted concentration of half-maximal effect
# In short: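 Antagonist-mode intracellular calcium assay: DOI (4 nM) added after 5 min compound pre-incubation at room temperature to dye-loaded HTR2A-CHO cells. Fluorescence followed for 3 min, sampled every second.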
# [11] = molecular target: 5-hydroxytryptamine receptor 2A (Homo sapiens) (UniProt P28223); assay: 5-hydroxytryptamine receptor 2A (HTR2A) small molecule agonists, cell-based qHTS assay (AID 1963587); note: nearly all actives have a fitted effect of over 30% in size; note: potency is the fitted concentration of half-maximal effect
# In short: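 CHO cells stably expressing human HTR2A, plated 18 h, loaded with calcium dye 1 h at 37 C. Agonist mode: compounds added and intracellular calcium fluorescence recorded kinetically for 2 min at 1 sec intervals.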
# [12] = molecular target: Muscarinic acetylcholine receptor M1 (Homo sapiens) (UniProt P11229); assay: Cholinergic receptor muscarinic 1 (CHRM1) small molecule antagonists, cell-based qHTS assay (AID 1963588); note: nearly all actives have a fitted effect of over 40% in size
# In short: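 CHRM1-CHO calcium-flux assay, antagonist mode. Cells were seeded 18 h, dye-loaded 1 h at 37 C and given compound for 5 min at RT, then acetylcholine was added at 50nM. FDSS fluorescence was read 3 min; 15 concentrations, three runs.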
# [13] = molecular target: Muscarinic acetylcholine receptor M1 (Homo sapiens) (UniProt P11229); assay: Cholinergic receptor muscarinic 1 (CHRM1) small molecule agonists, cell-based qHTS assay (AID 1963589); note: nearly all actives have a fitted effect of over 35% in size
# In short: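 Stable CHRM1-CHO cells (human receptor) were incubated 18 h, dye-loaded for 1 h at 37 C and exposed to test compounds for agonist activity, with calcium-dependent fluorescence followed kinetically.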
# [14] = cAMP Responsive Elements (CRE) small molecule agonists, cell-based qHTS assay (AID 1963590)
# In short: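 FRET-based beta-lactamase readout (LiveBLAzer B/G, 2 h RT) quantified CRE activation in HEK 293T CRE-bla cells after 3 h treatment with DMSO-dissolved compounds.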
# [15] = cAMP Responsive Elements (CRE) small molecule antagonists, cell-based qHTS assay (AID 1963591; active = well fitted inhibition curve with a large enough effect in the signal ratio in the repeat runs, not every such curve was filed as active; the % refers to the signal ratio)
# In short: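 qHTS in CRE-bla HEK 293T cells: compound in DMSO, then 0.25 uM NKH477 (final), 3 h at 37 °C/5% CO2; beta-lactamase FRET read-out after 2 h substrate incubation.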
# [16] = molecular target: Beta-2 adrenergic receptor (Homo sapiens) (UniProt P07550); assay: Adrenergic beta2 receptor (ADRB2) small molecule antagonists, cell-based qHTS assay (AID 1963592); note: series mostly up to about 92 µM; nearly all actives have a fitted effect of over 50% in size
# In short: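 Cells (CHO, stable ADRB2 overexpression) incubated 18-20hr at 37C; compounds added from DMSO; agonist mix (1nM isoproterenol, 100uM IBMX, 25uM Ro-20-1724) added; 0.5hr RT; d2-cAMP and anti-cAMP-cryptate added; 1hr RT; 665/615 nm read.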
# [17] = molecular target: Beta-2 adrenergic receptor (Homo sapiens) (UniProt P07550); assay: Adrenergic beta2 receptor (ADRB2) small molecule agonists, cell-based qHTS assay (AID 1963593);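 note: CHO cells stably overexpressing human ADRB2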
# In short: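 CHO cells stably over-expressing ADRB2 were plated overnight at 37C, then dosed with compounds plus a stimulation mix containing 100uM IBMX and 25uM Ro-20-1724 for 0.5hr at room temperature. cAMP was measured by HTRF competition, 1hr.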
# [18] = molecular target: D(2) dopamine receptor (Homo sapiens) (UniProt P14416); assay: Dopamine D2 receptor (DRD2) small molecule agonists, cell-based qHTS assay (AID 1963594); note: nearly all actives have a fitted effect of over 35% in size
# In short: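 HEK293 cells stably expressing human DRD2, pre-treated with PDE inhibitor Ro20-1724 (0.1 mM final) and compound 10 min at room temperature, then stimulated with NKH477 (200nM […]) for 30 min. cAMP read by HTRF (665/620 nm).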
# [19] = molecular target: D(2) dopamine receptor (Homo sapiens) (UniProt P14416); assay: Dopamine D2 receptor (DRD2) small molecule antagonists, cell-based qHTS assay (AID 1963595; active = well fitted inhibition curve with a large enough effect in the signal ratio in the repeat runs, with a control signal flat; the % refers to the signal ratio)
# In short: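 Readout: HTRF cAMP, cAMP-d2 competing with cellular cAMP for anti-cAMP cryptate, read after 1 h. Cells: DRD2-HEK293. Conditions: 0.1 mM Ro20-1724, 12 nM quinpirole, 200 nM NKH477, 30 min RT.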
# [20] = G protein-coupled receptor (GPCR) small molecule agonists, calcium flux assay: HEK293 wild type cell line counter screen (AID 1920065)
# In short: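 In this agonist-mode screen, ATP is the positive control and DMSO the vehicle. Cells grow 18 h before a 1 h dye incubation at 37 C; signal is taken at Ex/Em 480/540 over 3 min.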
# Chain of 5-hydroxytryptamine receptor 2A (Homo sapiens) (P28223 whole entry, looked up): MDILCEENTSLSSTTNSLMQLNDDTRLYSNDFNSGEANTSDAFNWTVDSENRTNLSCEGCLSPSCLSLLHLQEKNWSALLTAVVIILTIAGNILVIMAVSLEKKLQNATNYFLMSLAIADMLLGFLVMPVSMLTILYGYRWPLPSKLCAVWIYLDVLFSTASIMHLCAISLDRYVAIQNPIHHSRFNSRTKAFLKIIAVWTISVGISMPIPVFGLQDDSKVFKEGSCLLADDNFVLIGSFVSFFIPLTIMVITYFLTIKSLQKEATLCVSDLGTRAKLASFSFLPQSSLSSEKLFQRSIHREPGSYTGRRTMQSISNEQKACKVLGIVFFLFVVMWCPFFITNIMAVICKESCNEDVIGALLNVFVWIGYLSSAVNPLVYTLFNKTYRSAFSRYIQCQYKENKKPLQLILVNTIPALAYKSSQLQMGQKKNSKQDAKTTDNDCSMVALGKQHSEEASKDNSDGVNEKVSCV
# Chain of KiSS-1 receptor (Homo sapiens) (Q969F8 whole entry, looked up): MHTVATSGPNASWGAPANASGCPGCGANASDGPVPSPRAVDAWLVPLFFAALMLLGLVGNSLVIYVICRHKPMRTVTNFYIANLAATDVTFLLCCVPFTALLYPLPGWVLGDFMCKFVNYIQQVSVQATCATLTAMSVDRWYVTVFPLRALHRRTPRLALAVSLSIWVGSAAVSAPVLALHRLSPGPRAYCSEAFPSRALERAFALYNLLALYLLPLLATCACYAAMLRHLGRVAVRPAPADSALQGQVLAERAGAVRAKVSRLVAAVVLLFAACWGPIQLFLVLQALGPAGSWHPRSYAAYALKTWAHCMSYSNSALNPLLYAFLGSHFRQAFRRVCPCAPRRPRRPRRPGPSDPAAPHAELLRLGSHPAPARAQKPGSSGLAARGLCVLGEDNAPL
# Chain of Muscarinic acetylcholine receptor M1 (Homo sapiens) (P11229 whole entry, looked up): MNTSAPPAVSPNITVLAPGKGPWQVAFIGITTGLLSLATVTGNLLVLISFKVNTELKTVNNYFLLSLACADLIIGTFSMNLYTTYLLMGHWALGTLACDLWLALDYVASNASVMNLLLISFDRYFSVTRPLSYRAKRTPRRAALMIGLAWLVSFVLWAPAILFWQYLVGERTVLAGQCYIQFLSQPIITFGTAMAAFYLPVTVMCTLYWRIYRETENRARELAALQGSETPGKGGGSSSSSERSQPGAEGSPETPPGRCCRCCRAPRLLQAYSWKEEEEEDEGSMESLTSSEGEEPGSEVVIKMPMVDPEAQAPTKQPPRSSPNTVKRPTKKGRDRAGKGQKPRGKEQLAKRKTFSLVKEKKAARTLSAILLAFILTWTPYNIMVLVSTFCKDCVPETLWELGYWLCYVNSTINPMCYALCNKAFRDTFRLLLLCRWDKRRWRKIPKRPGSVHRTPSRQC
# Chain of Gonadotropin-releasing hormone receptor (Homo sapiens) (P30968 whole entry, looked up): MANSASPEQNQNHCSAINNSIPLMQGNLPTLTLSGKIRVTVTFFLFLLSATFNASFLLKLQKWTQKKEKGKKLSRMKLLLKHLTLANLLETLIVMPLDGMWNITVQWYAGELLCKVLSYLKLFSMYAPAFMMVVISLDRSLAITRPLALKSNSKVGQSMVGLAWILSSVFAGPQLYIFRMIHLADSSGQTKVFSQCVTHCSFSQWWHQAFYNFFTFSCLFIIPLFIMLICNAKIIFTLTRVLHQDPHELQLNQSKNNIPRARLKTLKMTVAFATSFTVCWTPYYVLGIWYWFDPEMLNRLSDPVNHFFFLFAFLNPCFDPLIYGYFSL
# Chain of D(2) dopamine receptor (Homo sapiens) (P14416 whole entry, looked up): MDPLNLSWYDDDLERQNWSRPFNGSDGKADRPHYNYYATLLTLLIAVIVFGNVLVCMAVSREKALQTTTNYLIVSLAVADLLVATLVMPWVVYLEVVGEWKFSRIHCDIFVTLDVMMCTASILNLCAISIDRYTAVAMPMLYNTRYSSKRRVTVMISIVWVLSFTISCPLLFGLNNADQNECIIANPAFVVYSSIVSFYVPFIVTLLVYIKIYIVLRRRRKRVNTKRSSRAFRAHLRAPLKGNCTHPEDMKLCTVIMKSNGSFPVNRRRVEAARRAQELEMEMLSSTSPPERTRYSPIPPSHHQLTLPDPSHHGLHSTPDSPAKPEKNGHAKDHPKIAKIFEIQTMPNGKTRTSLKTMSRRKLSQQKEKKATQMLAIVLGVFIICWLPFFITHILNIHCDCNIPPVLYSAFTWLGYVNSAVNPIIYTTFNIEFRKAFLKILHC
# Chain of Beta-2 adrenergic receptor (Homo sapiens) (P07550 whole entry, looked up): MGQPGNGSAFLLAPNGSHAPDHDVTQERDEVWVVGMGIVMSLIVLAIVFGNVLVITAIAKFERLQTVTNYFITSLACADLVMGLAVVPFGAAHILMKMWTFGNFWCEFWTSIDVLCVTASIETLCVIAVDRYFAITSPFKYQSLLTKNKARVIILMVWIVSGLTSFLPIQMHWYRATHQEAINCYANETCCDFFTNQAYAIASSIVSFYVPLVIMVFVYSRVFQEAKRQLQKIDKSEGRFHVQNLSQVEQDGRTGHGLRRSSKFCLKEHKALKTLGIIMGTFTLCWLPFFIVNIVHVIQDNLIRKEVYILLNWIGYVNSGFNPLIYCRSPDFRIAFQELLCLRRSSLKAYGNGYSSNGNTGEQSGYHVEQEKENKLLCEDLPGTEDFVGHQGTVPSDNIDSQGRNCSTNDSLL
structure (smiles),measurement,setting,value
Nc1ccc(S(=O)(=O)Nc2cnc3ccccc3n2)cc1,Potency,[1],inactive
same,Potency,[2],inactive
same,Potency,[3],inactive
same,Potency,[4],inactive
same,Potency,[5],inactive
same,Potency,[6],inactive
same,Potency,[7],inactive
same,Potency,[8],inactive
same,Potency,[9],inactive
same,Potency,[10],inactive
same,Potency,[11],inactive
same,Potency,[12],inactive
same,Potency,[13],inactive
same,Potency,[14],inactive
same,Potency,[15],inactive
same,Potency,[16],inactive
same,Potency,[17],inactive
same,Potency,[18],inactive
same,Potency,[19],inactive
COc1ccc(CN(CCN(C)C)c2ccccn2)cc1,Potency,[1],inactive
same,Potency,[2],inactive
same,Potency,[3],inactive
same,Potency,[4],inactive
same,Potency,[20],inactive
same,Potency,[6],inactive
same,Potency,[8],inactive
same,Potency,[14],inactive
same,Potency,[15],inactive
same,Potency,[16],inactive
same,Potency,[17],inactive
same,Potency,[18],inactive
same,Potency,[19],inactive
Nc1nc(=S)c2[nH]cnc2[nH]1,Potency,[1],66.8 µM (active) and inactive
same,Potency,[2],inactive
same,Potency,[3],inactive
same,Potency,[4],inactive
same,Potency,[20],inactive
same,Potency,[6],inactive
same,Potency,[7],inactive
same,Potency,[14],inactive
same,Potency,[16],inactive
same,Potency,[17],inactive
same,Potency,[18],inactive
same,Potency,[19],inactive
O=[Se](O)O,Potency,[1],inactive
same,Potency,[2],inactive and 5.23 µM (active)
same,Potency,[3],inactive
same,Potency,[4],inactive
same,Potency,[5],inactive
same,"activity change, negative = cytotoxicity",[6],-2.48% [at 13.5 µM] (inactive)
same,Potency,[7],inactive
same,Potency,[8],inactive
same,"activity, negative = inhibition",[10],3.34% [at 12.7 µM] (inactive)
same,Potency,[11],19.5 µM (active)
same,activation,[11],-0.26% [at 15.9 µM] (inactive)
same,Potency,[12],inactive
same,"activity change, negative = inhibition",[15],2.98% [at 18.9 µM] (inactive)
same,Potency,[16],inactive
same,Potency,[18],inactive
same,Potency,[19],inactive
Cn1cc[nH]c1=S,Potency,[1],54.4 µM (active) and inactive
same,Potency,[2],27.3 µM (active) and inactive
same,Potency,[3],inactive
same,Potency,[4],inactive
same,Potency,[20],inactive
same,Potency,[14],inactive
same,Potency,[15],inactive
same,Potency,[16],inactive
same,Potency,[17],inactive
same,Potency,[18],inactive
same,Potency,[19],inactive
Cc1ccc(C)c(OCCCC(C)(C)C(=O)O)c1,Potency,[1],inactive
same,Potency,[2],inactive
same,Potency,[3],inactive
same,Potency,[4],inactive
same,Potency,[20],inactive
same,Potency,[6],inactive
same,Potency,[7],inactive
same,Potency,[8],inactive
same,Potency,[15],inactive
same,Potency,[16],inactive
same,Potency,[17],inactive
same,Potency,[18],inactive
same,Potency,[19],inactive
CCn1cc(C(=O)O)c(=O)c2ccc(C)nc21,Potency,[1],inactive
same,Potency,[2],inactive
same,Potency,[3],inactive
same,Potency,[4],inactive
same,Potency,[20],inactive
same,Potency,[8],inactive
same,Potency,[10],inactive and 3.34 µM (active)
same,Potency,[11],inactive
same,Potency,[12],inactive
same,Potency,[13],inactive
same,Potency,[17],inactive
same,Potency,[18],inactive
same,Potency,[19],inactive
Cc1ccc(O)c(-n2nc3ccccc3n2)c1,Potency,[1],inactive
same,Potency,[2],60.6 µM (active) and 27.3 µM (active) and 5.96 µM (active)
same,Potency,[3],inactive
same,Potency,[4],inactive
same,Potency,[5],inactive
same,Potency,[6],50.9 µM (active) and inactive
same,Potency,[7],inactive
same,Potency,[8],inactive
same,Potency,[9],inactive
same,Potency,[10],inactive
same,Potency,[12],inactive
same,Potency,[13],inactive
same,Potency,[14],inactive
same,Potency,[15],inactive
same,Potency,[16],inactive
same,Potency,[18],inactive
same,Potency,[19],inactive
